INS-1E GSIS act = GLuc luminescence reporter in INS-1E cells, primary screen for activators of glucose-dependent secretion of insulin. actives 0.61% (n = 370,000). activation, % at 16.6 µM. AID 743287. INS-1E GLuc reporter insulin secretion, 2-3 h;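 active = lowest replicate activation of at least 40%, so every replicate reaches that level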;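 also: 0% = median of neutral control wells and 100% = median of IBMX positive control wells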
miR-122 sensor = blocks miR-122 activity in Huh7 sensor cells. activation (reporter increase), % at 12.5 µM. AID 602342. actives 0.3% (n = 340,000). Huh7 miR-122 Renilla luciferase sensor, 48 h; neutral wells = 0, positive control = 100;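 active = mean replicate activation score at least 90 and every replicate individually at or above 90; inconclusive = only one of the two criteria met; inactive = neither criterion met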;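 also: higher luciferase means less miR-122 activity so hits act as miR-122 inhibitors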
Dyrk1A ADPGlo = Dyrk1A (rat) kinase inhibition; Q63470; actives 0.43% (n = 310,000); ADP-Glo luminescence, NFATc1 peptide; inhibition, % at 12.5 µM;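 also: plate controls were vehicle with enzyme for no effect and no enzyme for full effect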
Wnt act = activates Wnt/beta-catenin signaling in a reporter cell assay | activator, plate reader | activation, % at 9.35 µM | actives 1.2% (n = 300,000) | AID 743398; in the data active = activation above about 30%, passing the limit was not always enough; inconclusive = no clear call, values can overlap the other calls;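 also: 0% = neutral control wells and 100% = positive control wells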
MITF TRPM1 HTS = activators of MITF-driven TRPM1 promoter activity in SK-MEL-5 cells; actives 0.75% (n = 300,000); activation, % at 12.5 µM; SK-MEL-5 TRPM1-promoter luciferase, 24 h; % of positive control, neutral wells = 0;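 active = mean activation of at least 80% with every replicate also reaching 80%; inconclusive = mean reaches 80% but some replicate falls short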;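 also: 0% = neutral control wells and 100% = parthenolide positive control wells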
NSD2 inh = NSD2 (human) methyltransferase inhibition; actives 0.54% (n = 310,000); NSD2 peptide methylation, AlphaScreen, 120 min; inhibition, % at 12.5 µM
Target sequence (O96028 whole entry, looked up): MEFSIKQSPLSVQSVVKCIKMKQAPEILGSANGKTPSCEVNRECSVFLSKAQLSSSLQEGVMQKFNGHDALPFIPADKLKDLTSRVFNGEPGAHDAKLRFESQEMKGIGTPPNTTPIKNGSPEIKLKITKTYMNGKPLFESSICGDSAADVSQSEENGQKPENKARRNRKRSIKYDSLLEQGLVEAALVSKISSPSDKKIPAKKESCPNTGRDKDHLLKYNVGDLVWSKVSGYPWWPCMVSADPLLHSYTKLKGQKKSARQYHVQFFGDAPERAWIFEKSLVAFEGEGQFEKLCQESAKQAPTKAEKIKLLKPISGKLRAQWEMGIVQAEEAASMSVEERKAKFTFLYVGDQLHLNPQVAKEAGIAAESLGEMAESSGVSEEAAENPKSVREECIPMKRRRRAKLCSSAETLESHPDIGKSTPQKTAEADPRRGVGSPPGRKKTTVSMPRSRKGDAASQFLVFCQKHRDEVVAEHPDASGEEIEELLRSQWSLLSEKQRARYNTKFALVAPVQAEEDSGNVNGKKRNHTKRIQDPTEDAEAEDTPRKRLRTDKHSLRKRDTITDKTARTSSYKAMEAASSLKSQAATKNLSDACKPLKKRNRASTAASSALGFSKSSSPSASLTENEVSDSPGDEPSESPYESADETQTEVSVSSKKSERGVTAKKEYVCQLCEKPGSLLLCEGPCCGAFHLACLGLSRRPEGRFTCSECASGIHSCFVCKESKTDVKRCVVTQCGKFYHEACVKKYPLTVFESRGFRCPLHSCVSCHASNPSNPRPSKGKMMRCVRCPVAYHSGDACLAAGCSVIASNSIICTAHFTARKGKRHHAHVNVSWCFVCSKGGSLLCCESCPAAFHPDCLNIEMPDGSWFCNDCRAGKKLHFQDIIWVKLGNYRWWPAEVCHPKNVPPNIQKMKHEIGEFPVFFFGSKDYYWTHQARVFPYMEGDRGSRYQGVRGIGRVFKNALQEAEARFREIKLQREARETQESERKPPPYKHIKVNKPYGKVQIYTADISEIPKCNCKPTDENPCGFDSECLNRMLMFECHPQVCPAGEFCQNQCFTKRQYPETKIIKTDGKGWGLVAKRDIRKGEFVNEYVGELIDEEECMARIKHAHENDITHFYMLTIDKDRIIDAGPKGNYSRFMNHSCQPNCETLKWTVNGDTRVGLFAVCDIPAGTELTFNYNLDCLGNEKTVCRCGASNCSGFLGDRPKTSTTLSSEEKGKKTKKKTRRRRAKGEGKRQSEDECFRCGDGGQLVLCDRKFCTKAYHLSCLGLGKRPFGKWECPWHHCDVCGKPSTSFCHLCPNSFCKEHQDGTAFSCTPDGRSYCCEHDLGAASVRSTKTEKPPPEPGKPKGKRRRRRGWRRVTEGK
The depositor's hits bear a star; u = inconclusive; x = no result given; [ ] = dose if it differs, or a comment. An excerpt weighted towards active compounds, which were near 2.4% of everything screened. Rule as the data show it, unless noted: active = inhibition above about 50%; inactive = the rest.

SMILES | INS-1E GSIS act | miR-122 sensor | Dyrk1A ADPGlo | Wnt act | MITF TRPM1 HTS | NSD2 inh
Cc1ccccc1-c1ccc([C@@H]2[C@H](CO)N3C(=O)CN(C(=O)c4cccnc4)C[C@@H]23)cc1 | -4 | x | x | x | x | x
CCc1ccc(C(=O)COC(=O)c2ccccc2OC)cc1 | x | -3 | 0 | 50* | 87* | -1
CCc1ccc(Nc2ncnc3nc[nH]c23)cc1 | -6 | 11 | 25 | 47* | 96* | -1
COc1ccc(-c2ccc(SCC(=O)N3CCOCC3)nn2)cc1OC | 84* | -8 | 3 | x | 2 | 7
COc1ccc(S(=O)(=O)Nc2ccc3c(c2)COC3=O)cc1OC | x | 150* | 0 | x | x | -1
O=C(NC1CCCCC1)N[C@H]1CC[C@H](CCNS(=O)(=O)c2ccc(F)cc2)O[C@@H]1CO | -8 | x | x | x | x | x
CC(=O)Nc1cccc(NC(=O)c2ccc(C(=O)Nc3cccc(NC(C)=O)c3)nc2)c1 | -1 | x | -2 | 30 | -4 | 4
CCn1c(O)c(C#N)c(C)cc1=O | 7 | 1 | -1 | 48* | x | 3
COC(=O)CCCCCC(CCC(=O)OC)NC(C)=O (stereo not drawn) | x | 238* | 9 | x | x | -2
CCCn1c(C)nc2c(c1=O)c1nc3ccccc3nc1n2CCC1=CCCCC1 | 61* | -9 | -2 | x | x | -3
COc1cccc(-c2ccc3c(c2)[C@H]2[C@H](CCN2C(=O)C2CCCCC2)[C@H](CO)N3)c1 | 13 | x | x | x | x | x
O=C(Nc1ccccc1Cl)c1ccc2c(=O)n3c(nc2c1)CCC3 | 12 | 4 | x | 51* | 71 | -1
COc1cccc(NC(=O)N2CC3(C2)[C@H](c2ccccc2)[C@@H](CO)N3C(=O)C2CCC2)c1 | -4 | x | x | x | x | x
COc1cc(C(=O)Nc2ccc(NC(=O)C3CC3)nc2)cc(OC)c1OC | x | -6 | -2 | 61* | 2 | 3
COc1ccc(N(C(=O)c2ccc(S(=O)(=O)N3CCCC3)cc2)C2C=CS(=O)(=O)C2)cc1 (stereo not drawn) | 0 | -5 | -3 | 40* | -10 | -1
CCCCSc1nnc2c(n1)[nH]c1ccccc12 | x | 0 | -8 | 62* | 65 | 0
COc1ccccc1N(CC(=O)N1CCCCC1C)S(=O)(=O)c1ccc(Cl)cc1 (stereo not drawn) | -3 | 128* | x | -1 | x | -4
O=C1NCCN/C1=C\C(=O)c1ccc(Br)cc1 | 8 | -1 | x | 63* | x | -1
Cc1cccc(N/N=C/c2ccncc2)c1 | -12 | x | 11 | 13 | 129* | 2
O=C(C1CC1)N1CCN(c2nc3ccccc3s2)CC1 | x | -4 | 12 | 31* | 87* | 0
O=C(NC1Cc2ccccc2C1)[C@H]1[C@H](CO)[C@H]2Cn3c(ccc(C4=CCCCC4)c3=O)[C@@H]1N2 | 0 | -7[16.7 µM] | x | x | x | x
CN1CCN(/N=C/c2ccc(Cl)c(Cl)c2)CC1 | 5 | x | -2 | x | 88* | -1
Cc1cc(C)cc(NC(=O)Nc2ccc3ccccc3n2)c1 | 18 | 10 | 1 | -1 | x | -1
C[C@@H]1CN([C@H](C)CO)S(=O)(=O)c2ccc(C3=CCCC3)cc2O[C@H]1CN(C)C(=O)C1CC1 | -2 | 10[16.7 µM] | x | x | x | x
CC(=O)NC[C@@H]1[C@@H](c2ccccc2)[C@@H](CO)N1C(=O)Cc1ccncc1 | 4 | 29[16.7 µM] | x | x | x | x
SMILES | INS-1E GSIS act | miR-122 sensor | Dyrk1A ADPGlo | Wnt act | MITF TRPM1 HTS | NSD2 inh
O=C(C[C@H]1CC[C@@H]2[C@H](COC[C@@H](O)CN2C(=O)c2ccccn2)O1)N1CCN(c2ccccc2)CC1 | 5 | -4[16.7 µM] | x | x | x | x
CC(C)NC(=O)Nc1ccc2c(c1)C(=O)N([C@@H](C)CO)C[C@@H](C)[C@@H](CN(C)C(=O)Nc1ccc3c(c1)OCO3)OCCCC[C@@H](C)O2 | -1 | -2[16.7 µM] | x | x | x | x
C[C@H](CO)N1C[C@H](C)[C@@H](CN(C)S(=O)(=O)c2cccs2)OCCCC[C@H](C)Oc2ccc(N(C)C)cc2C1=O | 5 | 2[16.7 µM] | x | x | x | x
O=C(N=Nc1c(O)[nH]c2ccc([N+](=O)[O-])cc12)c1ccccc1[N+](=O)[O-] | -10 | 2 | 20 | 2 | -10 | 10
O=C(NCCCn1ccnc1)c1cccc(S(=O)(=O)Nc2ccc(F)cc2)c1 | -2 | 142* | -1 | -2 | -7 | -1
C[C@H]1CN([C@@H](C)CO)S(=O)(=O)c2ccc(C3=CCCCC3)cc2O[C@@H]1CN(C)C(=O)C1CCCCC1 | -28 | 46[16.7 µM] | x | x | x | x
COc1ccc2nc(SCc3ccccc3C)nc(C)c2c1 | 4 | x | 5 | u | 69 | -2

Assay outcomes (PubChem BioAssay)
